Assay outcomes (PubChem)
SMN2 splice up = increases expression of the SMN2 splice variant; Potency, µM (series often up to 46.1 µM), usual class: activators; HEK293 SMN2-luciferase splicing reporter, luminescence, 30-36 h; AID 1458; 210,000 compounds, 2.8% hits; further: nearly all actives have a fitted effect of over 55% in size
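qHTS luciferase splicing reporter: luminescence rises when SMN2 exon 7 is included in transfected HEK293 cells. Compound exposure lasted 30-36 h at 37C, with 4.5 mM final sodium butyrate as control, followed by a ONE-Glo read.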
NPC1 promoter act = activates the NPC1 promoter; Potency, µM (top dose mostly 9.22 µM), actives largely listed as activators; 320,000 compounds, 2.4% hits; AID 485313; Huh7 NPC1 promoter luciferase reporter, 24 h; further: nearly all actives have a fitted effect of over 60% in size
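Luciferase expression driven by the NPC1 promoter was measured in stably transfected Huh7 cells after a 24 h compound incubation, using a luciferase reagent and a luminescence read.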
p53 reactivation = restores transcriptional activity of mutant p53; H1299 p53-A138V BP100-luciferase reporter, luminescence, 24 h; Potency, µM (doses to about 92.2 µM), hits mostly activators; 320,000 compounds, 0.063% hits; AID 504706; further: nearly all actives have a fitted effect of over 45% in size
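p53-null H1299 cells stably carrying temperature-sensitive p53-A138V and a BP100-luciferase reporter were pinned with compounds (4-point, 1:5 series) and held 24 hrs at 37 deg C. Luminescence was read 10 min after detection reagent.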
Rab9 prom act = activators of Rab9 promoter | Huh7 Rab9 promoter-luciferase reporter, luminescence, 24 h | Potency, µM (series often up to 9.22 µM), most hits filed as activators | 320,000 compounds, 2.8% hits; further: nearly all actives have a fitted effect of over 60% in size
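Stable Rab9-luc Huh7, 1500 cells/well, 2 h settle; cmpd in DMSO, 24 h, 37 °C/5% CO2; luciferase reagent 10 min RT; luminescence.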
FLuc counter = inhibits or activates purified firefly luciferase, miR-21 counter-screen; purified FLuc, Km substrates, luminescence inhibition; Potency, µM (doses to about 57.5 µM), actives largely listed as inhibitors; 360,000 compounds, 6.9% hits; AID 588342; further: nearly all actives have a fitted effect of over 55% in size
Target sequence (P08659 whole entry, looked up): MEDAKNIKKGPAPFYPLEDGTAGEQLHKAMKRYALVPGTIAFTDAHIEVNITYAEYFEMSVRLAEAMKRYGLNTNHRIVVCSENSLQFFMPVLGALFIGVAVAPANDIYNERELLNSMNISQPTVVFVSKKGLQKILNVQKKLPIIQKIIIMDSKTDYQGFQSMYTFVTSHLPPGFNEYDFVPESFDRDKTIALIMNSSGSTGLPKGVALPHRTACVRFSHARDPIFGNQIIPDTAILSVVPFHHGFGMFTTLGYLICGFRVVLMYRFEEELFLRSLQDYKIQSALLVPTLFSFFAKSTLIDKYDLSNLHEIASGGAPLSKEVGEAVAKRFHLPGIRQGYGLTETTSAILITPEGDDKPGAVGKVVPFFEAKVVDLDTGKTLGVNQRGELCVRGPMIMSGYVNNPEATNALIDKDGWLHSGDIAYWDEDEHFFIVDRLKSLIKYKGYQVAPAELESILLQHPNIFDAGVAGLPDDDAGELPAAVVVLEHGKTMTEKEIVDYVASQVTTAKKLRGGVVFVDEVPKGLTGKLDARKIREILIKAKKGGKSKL
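Purified P. pyralis luciferase (10nM final) with 10uM D-luciferin and 10uM ATP (Km levels) in 50mM Tris acetate pH 7.5, 10mM Mg acetate, 0.01% Tween-20, 0.05% BSA; qHTS 6-point titration, ~60 µM downward; luminescence read.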
ELG1 genotox = induces genotoxicity in HEK293T cells with luciferase-tagged ELG1; Potency, µM (series often up to 46 µM), hits mostly activators; HEK293T ELG1-luciferase reporter, luminescence, 16 h; 330,000 compounds, 1.3% hits; AID 504466; further: nearly all actives have a fitted effect of over 60% in size
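HEK293T cells expressing luciferase-tagged ELG1 were exposed to compound or DMSO vehicle for 16 hr at 37 °C and 5% CO2. Luciferase activity was then measured with ONE-Glo after 30 min at room temperature.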
A number is an active result; i = inactive; ? = inconclusive; nt = no result shown; [ ] = dose if it differs, or a comment. In the library only some 7.3% were active in any assay of this set; here they are far more common. The call rests on the fitted dose curve; in most records, active means well fitted curve in the direction sought with a large enough effect; inconclusive means small, poorly fitted or top-dose-only effect, or another doubt; inactive means no such curve, though single readings can be large; an effect the other way counts as inactive or inconclusive.

SMILES | SMN2 splice up | NPC1 promoter act | p53 reactivation | Rab9 prom act | FLuc counter | ELG1 genotox
COc1ccc(NC(=O)CSc2nc(C)c3c(c2C#N)CCCC3)cc1 | i | i | i | i | i | i
CCc1c2c(nc3cccc(SC)c13)COC2 | i | nt | nt | nt | nt | nt
C[C@H]1Cc2c(COc3ccccc3)nc3c(c2CO1)CN(S(=O)(=O)c1ccc2c(c1)OCCN2C)CC3 | i[9.22 µM] | nt | nt | nt | nt | nt
Cc1cccc(C)c1NC(=O)C1=C(O)c2sccc2N(C)S1(=O)=O | i | i | i | i | ? | i
CC(C)=C(NC(=O)c1ccccc1)C(=O)N/N=C/c1ccc(O)cc1 | i | i | i | i | 17µM | i
COc1ccc(C2C(=O)N(C3CCCCC3)CC(=O)N2CCc2ccc(C)cc2)cc1OC (configuration not stated) | nt | nt | nt | nt | i | nt
COc1ccc(OCC(=O)Nc2nc3ccc(NC(C)=O)cc3s2)cc1 | i | i | i | i | i | i
Cc1c(NC(=S)N/N=C/c2cc([N+](=O)[O-])ccc2O)c(=O)n(-c2ccccc2)n1C | nt | i | i | i | 27µM | i
Cc1cc(/C=C(\C#N)C(=O)Nc2ccccc2F)c(C)[nH]1 | nt | 1.12µM | i | 0.562µM | 2.13µM | ?
CCc1ccccc1-n1c(SCC(=O)N2CCCC2)nc2[nH]ncc2c1=O | i | i | i | i | i | i
COc1ccccc1OCCNC(=O)c1cccc(S(=O)(=O)N2CCN(Cc3ccccc3)CC2)c1 | nt | i | i | i | i | i
O=c1c2oc3ccccc3c2n(Cc2cccc(F)c2)c(=O)n1Cc1ccc2c(c1)OCO2 | nt | nt | nt | nt | i | nt
Cc1cc(C)n2cc(CSc3nc4ccccc4s3)nc2n1 | 11.2µM | ? | ? | 3.55µM | 21.3µM | ?
Cc1nn(C)c(C)c1NC(=O)c1ccccc1NC(=O)Nc1ccccc1 | nt | i | i | i | 17µM | i
C=CCc1ccc(OCCCOc2ccc(C(=O)O)cc2)c(OC)c1 | i | i | i | i | 11µM | i
COc1ccc(-c2nc3ccccc3o2)cc1NC(=O)c1ccc(-c2cccc(Cl)c2C)o1 | i | nt | nt | nt | i | nt
O=C(Nc1ccccc1C(=O)N/N=C/c1ccccc1)c1ccco1 | nt | ? | i | i | 2.7µM | i
Cc1cc(NCc2ccccn2)ccc1Br | i | ? | i | ? | 15µM | i
C=CCn1c(C)cc(C(=O)COC(=O)[C@@H](NC(=O)c2ccccc2Cl)C(C)C)c1C | i | ? | i | ? | 0.15µM | ?
C/C(=N\Nc1ccc(Cl)c(C(=O)O)c1)c1ccc[nH]1 | nt | i | i | i | i | i
O=C(Nc1ncc(Cc2cccc(Cl)c2)s1)C1CCCO1 (configuration not stated) | i | ? | i | ? | 19µM | i
O=C(Nc1ccc(N2CCCC2)cc1)c1ccc2ccccc2c1 | 2.51µM | ? | ? | 0.891µM | 1.35µM | ?
Cc1cc(NC(=O)CSc2nnc(-c3ccc4c(c3)OCCO4)o2)no1 | 7.08µM | ? | ? | ? | ? | ?
O=C(N/N=C/c1cccnc1)c1ccc2c(c1)OCO2 | nt | ? | i | ? | 8.5µM | ?
O=C(Nc1ccc(Cl)cc1)Nc1cccnc1 | i | i | i | ? | 12µM | ?
SMILES | SMN2 splice up | NPC1 promoter act | p53 reactivation | Rab9 prom act | FLuc counter | ELG1 genotox
COc1ccc(-c2nnc(SCC(=O)N3CCCCC3)o2)cc1 | i | ? | i | ? | ? | ?
CCN(CC)CCCNC(=O)c1nn(-c2ccc(OC)c(Cl)c2)c(=O)c2c1c1ccccc1n2C | i | nt | nt | nt | i | nt
Cc1ccc(C)c(Cn2c(=O)n(CCCC(=O)NCc3ccc4c(c3)OCO4)c(=O)c3sccc32)c1 | i | nt | nt | nt | i | nt
Cc1ccccc1OCCCSc1nc2ccccc2[nH]1 | nt | i | ? | i | 23.9µM | i
Cc1cc2nc(CSc3ccc(Cl)cc3)cc(=O)n2[nH]1 | i | i | i | i | 17µM | i
Nc1ccc(C#Cc2ccc3c(=O)c4ccccc4oc3c2)cc1 | nt | 2.2µM | i | 3.5µM | ? | ?
COc1cc(NC(=O)c2nc3nc(C)cc(C(F)F)n3n2)c(OC)cc1Cl | i | nt | nt | nt | i | nt
CCOc1ccccc1NC(=O)C(NCCc1ccc(OC)cc1)c1ccccc1 (configuration not stated) | nt | i | i | i | 26.9µM | i
CCc1ccc(Cn2c(CNS(=O)(=O)c3ccc(Cl)s3)nc3cccnc32)cc1 | nt | nt | nt | nt | i | nt
CCC(C)c1ccc(OCc2ccc(C(=O)O)o2)cc1 (configuration not stated) | nt | ? | i | ? | 3µM | 0.41µM
COc1ccc2nc(NNC(=O)c3cc(=O)c4ccccc4o3)sc2c1 | nt | i | i | i | 2.7µM | i
N/C(=N\OC(=O)CCC1CCCC1)c1ccc(Cl)cc1 | nt | i | i | i | 21µM | ?
Cc1cc(/C=C2\NC(=O)NC2=O)c(C)n1-c1cccnc1 | nt | i | i | i | 15.1µM | i
CCCCCC1=C2CNC(CCC)(C(=O)OC)C=C2C(C)C1=O (configuration not stated) | i | nt | nt | nt | nt | nt
CCCN(CC(=O)Nc1ccccc1C)C(=O)Cc1c(C)nc2ccccc2c1C | nt | i | i | i | nt | i
CN(C)S(=O)(=O)c1ccc(C(=O)NCCSc2c(-c3ccc(Br)cc3)[nH]c3ccccc23)cc1 | i | nt | nt | nt | i | nt
COc1ccc(-c2noc(N3CCC(C(=O)N4CCN(c5ccccc5F)CC4)CC3)n2)cc1 | nt | nt | nt | nt | i | nt
Fc1ccccc1C1CCN(Cc2nc(CC3CC3)no2)C1 (configuration not stated) | nt | ? | i | ? | 17µM | ?
O=[N+]([O-])c1cccc(N/N=C/c2cccc(O)c2O)c1 | ? | i | i | i | 15µM | ?
c1cnc(SCCOc2ccc3c(c2)CCC3)nc1 | 13µM | 2.8µM | ? | 1.6µM | 1.7µM | 4.6µM
CCOC(=O)C1CCN(C(=O)c2cc3ccccc3oc2=O)CC1 | ? | i | i | ? | i | i
Cc1cccc(Cn2c(CNS(=O)(=O)c3ccc(C(C)C)cc3)nc3cccnc32)c1 | nt | nt | nt | nt | i | nt
CN1CCSc2ccc(C(=O)Nc3cc(F)ccc3F)cc21 | nt | 1.26µM | ? | 0.891µM | 2.13µM | 2.59µM
CCc1ccc(C(=O)CC2(O)C(=O)N(Cc3ccc(C)cc3)c3ccccc32)cc1 (configuration not stated) | i | nt | nt | nt | 7.57µM | nt
Cc1ccc(-c2noc(CNc3ccccc3)n2)cc1 | ? | i | ? | i | 19µM | ?
CN1c2ccccc2-c2nc(SCC(=O)Nc3ccccc3)ncc2S1(=O)=O | nt | nt | nt | nt | i | nt
CCOc1ccc(-c2nnc(-c3cccs3)o2)cc1 | 2µM | 0.71µM | i | 0.63µM | 0.67µM | ?
Cc1cc(C)nc(NC(=O)c2ccc(C)c([N+](=O)[O-])c2)n1 | i | i | ? | i | i | i
